# Test results as given in publication PMC11006913.
# Experiments:
# Assay in all cases: PBM; 200 nM protein, PBS
# Conditions in all cases: dsDNA, one strand shown
# HOXB4 [1] = target: HOXB4 (Homo sapiens, UniProt P17483 148-234)
# HOXA4 [2] = target: HOXA4 (Homo sapiens, UniProt Q00056 201-287, W262R)
# HOXA4 [3] = target: HOXA4 (Homo sapiens, UniProt Q00056 201-287, R217L)
# HOXB4 [4] = target: HOXB4 (Homo sapiens, UniProt P17483 148-234, V174I)
# ALX3 [5] = target: ALX3 (Homo sapiens, UniProt O95076 139-225, N203Q)
# HOXA4 [6] = target: HOXA4 (Homo sapiens, UniProt Q00056 201-287)
# ALX3 [7] = target: ALX3 (Homo sapiens, UniProt O95076 139-225)
# ALX3 [8] = target: ALX3 (Homo sapiens, UniProt O95076 139-225, L168Q)
# ALX3 [9] = target: ALX3 (Homo sapiens, UniProt O95076 139-225, L168V)
# HOXA4 [10] = target: HOXA4 (Homo sapiens, UniProt Q00056 201-287, W262F)
# ALX3 [11] = target: ALX3 (Homo sapiens, UniProt O95076 139-225, N203S)
# ALX1 [12] = target: ALX1 (Homo sapiens, UniProt Q15699 118-204, L144V)
# ALX1 [13] = target: ALX1 (Homo sapiens, UniProt Q15699 118-204, L144R)
# ALX1 [14] = target: ALX1 (Homo sapiens, UniProt Q15699 118-204)
# HOXC9 [15] = target: HOXC9 (Homo sapiens, UniProt P31274 178-260, K195R)
# HOXC9 [16] = target: HOXC9 (Homo sapiens, UniProt P31274 178-260)
# HOXC9 [17] = target: HOXC9 (Homo sapiens, UniProt P31274 178-260, R193K)
# VAX1 [18] = target: VAX1 (Homo sapiens, UniProt Q5SQQ9 86-172)
# HOXC9 [19] = target: HOXC9 (Homo sapiens, UniProt P31274 178-260, R222W)
# VAX1 [20] = target: VAX1 (Homo sapiens, UniProt Q5SQQ9 86-172, T142I)
# VAX1 [21] = target: VAX1 (Homo sapiens, UniProt Q5SQQ9 86-172, K157R)
# HOXA2 [22] = target: HOXA2 (Homo sapiens, UniProt O43364 129-215, R185T)
# HOXA2 [23] = target: HOXA2 (Homo sapiens, UniProt O43364 129-215, R185K)
# HOXA2 [24] = target: HOXA2 (Homo sapiens, UniProt O43364 129-215, Y150S)
# HOXA2 [25] = target: HOXA2 (Homo sapiens, UniProt O43364 129-215)
# HOXA2 (Homo sapiens, UniProt O43364 129-215), sequence (O43364 129-215): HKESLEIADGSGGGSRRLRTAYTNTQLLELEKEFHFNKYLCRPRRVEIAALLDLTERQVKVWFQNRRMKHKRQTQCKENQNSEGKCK
# HOXB4 (Homo sapiens, UniProt P17483 148-234), sequence (P17483 148-234): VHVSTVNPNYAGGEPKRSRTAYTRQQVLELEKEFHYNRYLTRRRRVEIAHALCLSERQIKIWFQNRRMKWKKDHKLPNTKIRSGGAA
# HOXB4 (Homo sapiens, UniProt P17483 148-234, V174I), sequence (P17483 148-234 V174I): as the sequence (P17483 148-234) above, with V27I counted along it
# HOXA4 (Homo sapiens, UniProt Q00056 201-287), sequence (Q00056 201-287): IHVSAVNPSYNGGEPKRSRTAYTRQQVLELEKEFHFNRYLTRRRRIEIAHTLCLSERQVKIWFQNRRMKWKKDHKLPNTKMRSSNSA
# HOXA4 (Homo sapiens, UniProt Q00056 201-287, W262F), sequence (Q00056 201-287 W262F): as the sequence (Q00056 201-287) above, with W62F counted along it
# HOXA4 (Homo sapiens, UniProt Q00056 201-287, W262R), sequence (Q00056 201-287 W262R): as the sequence (Q00056 201-287) above, with W62R counted along it
# HOXA4 (Homo sapiens, UniProt Q00056 201-287, R217L), sequence (Q00056 201-287 R217L): as the sequence (Q00056 201-287) above, with R17L counted along it
# VAX1 (Homo sapiens, UniProt Q5SQQ9 86-172), sequence (Q5SQQ9 86-172): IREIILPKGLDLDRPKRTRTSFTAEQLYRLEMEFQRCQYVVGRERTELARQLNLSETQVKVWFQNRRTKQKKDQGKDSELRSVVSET
# VAX1 (Homo sapiens, UniProt Q5SQQ9 86-172, K157R), sequence (Q5SQQ9 86-172 K157R): as the sequence (Q5SQQ9 86-172) above, with K72R counted along it
# VAX1 (Homo sapiens, UniProt Q5SQQ9 86-172, T142I), sequence (Q5SQQ9 86-172 T142I): as the sequence (Q5SQQ9 86-172) above, with T57I counted along it
# ALX1 (Homo sapiens, UniProt Q15699 118-204, L144R), sequence (Q15699 118-204 L144R): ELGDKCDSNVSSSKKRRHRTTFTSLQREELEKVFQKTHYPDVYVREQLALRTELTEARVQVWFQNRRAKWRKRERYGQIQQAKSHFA
# HOXA2 (Homo sapiens, UniProt O43364 129-215, Y150S), sequence (O43364 129-215 Y150S): as the sequence (O43364 129-215) above, with Y22S counted along it
# ALX1 (Homo sapiens, UniProt Q15699 118-204, L144V), sequence (Q15699 118-204 L144V): as the sequence (Q15699 118-204 L144R) above, with R27V counted along it
# ALX1 (Homo sapiens, UniProt Q15699 118-204), sequence (Q15699 118-204): as the sequence (Q15699 118-204 L144R) above, with R27L counted along it
# HOXC9 (Homo sapiens, UniProt P31274 178-260, R222W), sequence (P31274 178-260 R222W): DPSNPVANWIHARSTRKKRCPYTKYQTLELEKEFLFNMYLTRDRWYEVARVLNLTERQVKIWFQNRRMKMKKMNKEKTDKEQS
# ALX3 (Homo sapiens, UniProt O95076 139-225, L168Q), sequence (O95076 139-225 L168Q): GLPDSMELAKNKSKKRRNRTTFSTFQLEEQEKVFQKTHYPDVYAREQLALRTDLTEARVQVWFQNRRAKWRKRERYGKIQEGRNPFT
# ALX3 (Homo sapiens, UniProt O95076 139-225, N203Q), sequence (O95076 139-225 N203Q): as the sequence (O95076 139-225 L168Q) above, with Q30L, N65Q counted along it
# HOXA2 (Homo sapiens, UniProt O43364 129-215, R185K), sequence (O43364 129-215 R185K): as the sequence (O43364 129-215) above, with R57K counted along it
# HOXC9 (Homo sapiens, UniProt P31274 178-260, K195R), sequence (P31274 178-260 K195R): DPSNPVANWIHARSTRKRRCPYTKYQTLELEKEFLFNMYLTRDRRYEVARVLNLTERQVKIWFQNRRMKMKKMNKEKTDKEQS
# HOXA2 (Homo sapiens, UniProt O43364 129-215, R185T), sequence (O43364 129-215 R185T): as the sequence (O43364 129-215) above, with R57T counted along it
# ALX3 (Homo sapiens, UniProt O95076 139-225, N203S), sequence (O95076 139-225 N203S): as the sequence (O95076 139-225 L168Q) above, with Q30L, N65S counted along it
# ALX3 (Homo sapiens, UniProt O95076 139-225, L168V), sequence (O95076 139-225 L168V): as the sequence (O95076 139-225 L168Q) above, with Q30V counted along it
# HOXC9 (Homo sapiens, UniProt P31274 178-260), sequence (P31274 178-260): as the sequence (P31274 178-260 R222W) above, with W45R counted along it
# HOXC9 (Homo sapiens, UniProt P31274 178-260, R193K), sequence (P31274 178-260 R193K): as the sequence (P31274 178-260 R222W) above, with R16K, W45R counted along it
# ALX3 (Homo sapiens, UniProt O95076 139-225), sequence (O95076 139-225): as the sequence (O95076 139-225 L168Q) above, with Q30L counted along it
sequence,measurement,setting,value
CAGGCCCC,binding signal,HOXB4 [1],"7.68 upbm affinity estimate (log intensity, higher = more binding, comparable within an allelic series)"
same,binding signal,HOXA4 [2],"9.66 upbm affinity estimate (log intensity, higher = more binding, comparable within an allelic series)"
same,binding signal,HOXA4 [3],"9.56 upbm affinity estimate (log intensity, higher = more binding, comparable within an allelic series)"
same,binding signal,HOXB4 [4],"7.6 upbm affinity estimate (log intensity, higher = more binding, comparable within an allelic series)"
same,binding signal,ALX3 [5],"7.7 upbm affinity estimate (log intensity, higher = more binding, comparable within an allelic series)"
same,binding signal,HOXA4 [6],"9.7 upbm affinity estimate (log intensity, higher = more binding, comparable within an allelic series)"
same,binding signal,ALX3 [7],"7.63 upbm affinity estimate (log intensity, higher = more binding, comparable within an allelic series)"
same,binding signal,ALX3 [8],"7.69 upbm affinity estimate (log intensity, higher = more binding, comparable within an allelic series)"
same,binding signal,ALX3 [9],"7.7 upbm affinity estimate (log intensity, higher = more binding, comparable within an allelic series)"
same,binding signal,HOXA4 [10],"9.81 upbm affinity estimate (log intensity, higher = more binding, comparable within an allelic series)"
same,binding signal,ALX3 [11],"7.69 upbm affinity estimate (log intensity, higher = more binding, comparable within an allelic series)"
ATCATTAC,binding signal,HOXB4 [1],"13.1 upbm affinity estimate (log intensity, higher = more binding, comparable within an allelic series)"
same,binding signal,HOXA4 [2],"10.4 upbm affinity estimate (log intensity, higher = more binding, comparable within an allelic series)"
same,binding signal,HOXA4 [3],"12 upbm affinity estimate (log intensity, higher = more binding, comparable within an allelic series)"
same,binding signal,HOXB4 [4],"13.8 upbm affinity estimate (log intensity, higher = more binding, comparable within an allelic series)"
same,binding signal,HOXA4 [6],"13.6 upbm affinity estimate (log intensity, higher = more binding, comparable within an allelic series)"
same,binding signal,HOXA4 [10],"11.2 upbm affinity estimate (log intensity, higher = more binding, comparable within an allelic series)"
GGCCCCCA,binding signal,HOXB4 [1],"7.76 upbm affinity estimate (log intensity, higher = more binding, comparable within an allelic series)"
same,binding signal,HOXA4 [2],"9.68 upbm affinity estimate (log intensity, higher = more binding, comparable within an allelic series)"
same,binding signal,HOXA4 [3],"9.68 upbm affinity estimate (log intensity, higher = more binding, comparable within an allelic series)"
same,binding signal,HOXB4 [4],"7.77 upbm affinity estimate (log intensity, higher = more binding, comparable within an allelic series)"
same,binding signal,ALX1 [12],"6.64 upbm affinity estimate (log intensity, higher = more binding, comparable within an allelic series)"
same,binding signal,ALX1 [13],"6.56 upbm affinity estimate (log intensity, higher = more binding, comparable within an allelic series)"
same,binding signal,HOXA4 [6],"9.71 upbm affinity estimate (log intensity, higher = more binding, comparable within an allelic series)"
same,binding signal,ALX1 [14],"6.65 upbm affinity estimate (log intensity, higher = more binding, comparable within an allelic series)"
same,binding signal,HOXA4 [10],"9.82 upbm affinity estimate (log intensity, higher = more binding, comparable within an allelic series)"
TCCCAGGA,binding signal,HOXB4 [1],"7.82 upbm affinity estimate (log intensity, higher = more binding, comparable within an allelic series)"
same,binding signal,HOXC9 [15],"9.51 upbm affinity estimate (log intensity, higher = more binding, comparable within an allelic series)"
same,binding signal,HOXB4 [4],"7.66 upbm affinity estimate (log intensity, higher = more binding, comparable within an allelic series)"
same,binding signal,HOXC9 [16],"9.58 upbm affinity estimate (log intensity, higher = more binding, comparable within an allelic series)"
same,binding signal,HOXC9 [17],"9.57 upbm affinity estimate (log intensity, higher = more binding, comparable within an allelic series)"
same,binding signal,VAX1 [18],"7.2 upbm affinity estimate (log intensity, higher = more binding, comparable within an allelic series)"
same,binding signal,HOXC9 [19],"9.72 upbm affinity estimate (log intensity, higher = more binding, comparable within an allelic series)"
same,binding signal,VAX1 [20],"7.36 upbm affinity estimate (log intensity, higher = more binding, comparable within an allelic series)"
same,binding signal,VAX1 [21],"7.24 upbm affinity estimate (log intensity, higher = more binding, comparable within an allelic series)"
CGGCGGTC,binding signal,HOXB4 [1],"7.42 upbm affinity estimate (log intensity, higher = more binding, comparable within an allelic series)"
same,binding signal,HOXA4 [2],"9.72 upbm affinity estimate (log intensity, higher = more binding, comparable within an allelic series)"
same,binding signal,HOXA4 [3],"9.69 upbm affinity estimate (log intensity, higher = more binding, comparable within an allelic series)"
same,binding signal,HOXB4 [4],"7.32 upbm affinity estimate (log intensity, higher = more binding, comparable within an allelic series)"
same,binding signal,HOXA4 [6],"9.77 upbm affinity estimate (log intensity, higher = more binding, comparable within an allelic series)"
same,binding signal,HOXA4 [10],"9.76 upbm affinity estimate (log intensity, higher = more binding, comparable within an allelic series)"
GGTAATGA,binding signal,HOXB4 [1],"12.9 upbm affinity estimate (log intensity, higher = more binding, comparable within an allelic series)"
same,binding signal,HOXA4 [2],"10.4 upbm affinity estimate (log intensity, higher = more binding, comparable within an allelic series)"
same,binding signal,HOXA2 [22],"12.1 upbm affinity estimate (log intensity, higher = more binding, comparable within an allelic series)"
same,binding signal,HOXA4 [3],"11.9 upbm affinity estimate (log intensity, higher = more binding, comparable within an allelic series)"
same,binding signal,HOXB4 [4],"13.6 upbm affinity estimate (log intensity, higher = more binding, comparable within an allelic series)"
same,binding signal,HOXA2 [23],"13 upbm affinity estimate (log intensity, higher = more binding, comparable within an allelic series)"
same,binding signal,HOXA4 [6],"13.5 upbm affinity estimate (log intensity, higher = more binding, comparable within an allelic series)"
same,binding signal,VAX1 [18],"12.8 upbm affinity estimate (log intensity, higher = more binding, comparable within an allelic series)"
same,binding signal,VAX1 [20],"12.6 upbm affinity estimate (log intensity, higher = more binding, comparable within an allelic series)"
same,binding signal,HOXA2 [24],"10.8 upbm affinity estimate (log intensity, higher = more binding, comparable within an allelic series)"
same,binding signal,HOXA4 [10],"11.2 upbm affinity estimate (log intensity, higher = more binding, comparable within an allelic series)"
same,binding signal,HOXA2 [25],"12.1 upbm affinity estimate (log intensity, higher = more binding, comparable within an allelic series)"
same,binding signal,VAX1 [21],"12.5 upbm affinity estimate (log intensity, higher = more binding, comparable within an allelic series)"
